HIV RNase H inh-1 – inhibitors of HIV-1 reverse transcriptase RNase H; P04585; RT-RNase H RNA/DNA duplex cleavage, fluorescence; inhibition, % at 10 µM; 1.9% of 65,000 active; AID 565; in the data active = inhibition above about 50%
HIV RNase H inh-2 – confirmation of HIV-1 reverse transcriptase RNase H inhibitors; Recombinant RT RNase H, fluorescent RNA/DNA duplex cleavage; AID 651; inhibition, % at 10 µM; shares compounds with HIV RNase H inh-1; 39% of 1,000 active; in the data active = inhibition above about 48%; inconclusive = no clear call, values can overlap the other calls
An asterisk follows results filed as active; ? = inconclusive. This is one part of a sample in which hits are shown more often than they occur.

SMILES | HIV RNase H inh-1 | others
C=CCn1c2ccccc2c2nnc(SCC(=O)NC(C(=O)OC)C(C)C)nc21 (stereo not drawn) | -15.4
COc1ccccc1N(CCC#N)C(=O)CSc1nc(-c2ccccc2)cn1N | -5.1
CC1(C)CCCN(C(=O)c2coc(=O)c(Br)c2)C1 | 19.5
Cc1ccc(=O)n(C(C(=O)NCc2ccco2)C(=O)c2ccc(F)cc2)c1 (stereo not drawn) | -9.1
COc1ccc(C2C(C(C)=O)=C(C)Nc3ncnn32)cc1OC (stereo not drawn) | -5.8
CC(C)CCNC(=O)Cn1cc2c(n1)CCCCC2 | -3.2
N#CC1=C(N)SC(N)=C(C#N)C1c1ccc(C(F)(F)F)cc1 | 60.7* | HIV RNase H inh-2=15.2
COc1ccc(OC)c(S(=O)(=O)N2CCC(C(=O)Nc3cccc(C(F)(F)F)c3)CC2)c1 | 12.2
Cc1ccc(NC(=O)c2ccc3c(c2)N(CC(=O)N2CCCCC2)C(=O)C(C)(C)O3)cc1 | -11.3
COc1ccc(CC(=O)Nc2ccc(-c3noc(COc4ccccc4C)n3)cc2)cc1 | 27.9
CCOC(=O)c1c(N)sc2c1CCC(C)C2 (stereo not drawn) | 4.9
Cc1cc(NS(=O)(=O)c2ccc(NC(=O)c3ccoc3C)cc2)nc(C)n1 | -10.6
C=CCn1c(SCC(=C)C)nc2c1c(=O)[nH]c(=O)n2C | -53.9
Cc1noc(C(=O)N2CC3(C)CC2CC(C)(C)C3)c1Cl (stereo not drawn) | -14.9
COC(=O)CSC1=NS(=O)(=O)c2ccccc21 | 66.4* | HIV RNase H inh-2=-2.1
CCN(CC)C(=O)CC(c1ccc(F)cc1)c1ccco1 (stereo not drawn) | -16.5
O=C(CSc1ncn[nH]1)c1ccco1 | 39.1
O=C(c1ccccc1S(=O)(=O)NCc1ccccc1)N1CCCC1 | -16.2
Cn1c(-c2ccc(C(C)(C)C)cc2)n[nH]c1=S | 37.5
C=CCN=C(NC#N)SCC(=O)c1cccc(OC)c1 | -2.6
O=c1cc(CN2CCN(c3ccccc3)CC2)c2cc(O)c(-c3ccccc3)cc2o1 | 72.9* | HIV RNase H inh-2=68.9*
CCn1c(=O)cc(SCC(=O)NCCN2CCN(Cc3ccccc3)CC2)c2ccccc21 | 0.0
Cn1c(=O)cc(SCC(=O)NCCCN2CCN(c3ccccc3F)CC2)c2ccccc21 | -11.4
CCCCCn1c(C(C)NC(=O)CCC)nc2ccccc21 (stereo not drawn) | -8.2
O=C(NC1CCCCCCC1)c1ccco1 | -13.6
SMILES | HIV RNase H inh-1 | others
COc1ccccc1-n1cc(C(=O)NCC(=O)N2CCN(c3ccccc3)CC2)c2ccccc2c1=O | -11.5
COc1cccc(C(CC(=O)NCc2ccco2)NS(=O)(=O)c2ccc(C)cc2)c1OC (stereo not drawn) | 0.5
Cc1nc(COC(=O)c2ccc(S(=O)(=O)N3CCCC3)cc2)cs1 | -0.1
CCCc1cc(C(=O)Nc2ccccc2C(=O)OC)no1 | -4.2
Cc1ccc2cc(C#N)c(SCC(=O)NCC3CCCO3)nc2c1 (stereo not drawn) | -37.0
Cc1cc(NC(=O)CSc2nnc(C(C)N(C)C)n2Cc2ccccc2)no1 (stereo not drawn) | 5.0
O=C(c1ccco1)N1CCN(C(=O)c2cc(-c3ccncc3)nc3ccc(Br)cc23)CC1 | 7.2
CC1(C)SCC2C(=O)N3C(CSC3(C)C)C(=O)N21 (stereo not drawn) | -0.8
CCC(C)c1ccc2oc(-c3ccc(NC(=O)c4ncn[nH]4)cc3)nc2c1 (stereo not drawn) | 64.3* | HIV RNase H inh-2=71.0*
COc1ccc(S(=O)(=O)Nc2ccc(F)c(Cl)c2)cc1OC | -11.0
COc1ccccc1NC(=O)NCCN1C(=O)C2C3C=CC(C3)C2C1=O (stereo not drawn) | -10.4
O=C(c1coc(=O)c(Br)c1)N1CCOCC1 | 61.5* | HIV RNase H inh-2=47.6
Nc1cc(-c2ccco2)no1 | -2.1
COc1cc(C(=O)NCc2ccc3c(c2)OCO3)ccc1OCc1c(C)noc1C | 1.4
Cc1oc(-c2ccc(Cl)cc2)cc1-c1nn2c(-c3ccoc3C)nnc2s1 | 86.2* | HIV RNase H inh-2=55.2*
CCOC(=O)c1sc(N)nc1-c1ccccc1 | 70.8* | HIV RNase H inh-2=38.4
O=S(=O)(Nc1ncnc2c1oc1ccccc12)c1ccc(Cl)s1 | -4.5
O=C(c1ccc(Cl)c(Cl)c1)N1CCOCC1 | -1.3
CCCn1c(NC(=O)c2ccc(Cl)c(S(=O)(=O)N3CCCC3)c2)nc2ccccc21 | 12.5
O=C(NC1CCCCC1)c1sc(=S)n2c1[nH]c(=O)c1ccccc12 | 74.0* | HIV RNase H inh-2=58.5*
CCOC(=O)Cc1nnc(NC(=O)COc2ccc(C)cc2)s1 | -3.5
O=C(Nc1ccccc1C(=O)N1CCCC1)c1cccc(S(=O)(=O)N2CCCCC2)c1 | -21.3
COc1ccc(-c2cc(C(=O)Nc3cc(OC)c(OC)c(OC)c3)no2)cc1OC | 80.0* | HIV RNase H inh-2=24.7
c1ccc2c(c1)nnn2Cc1nnc2sc(-c3ccc4c(c3)OCCO4)nn12 | 91.3* | HIV RNase H inh-2=52.4*
CC1Cc2nc(SCC(=O)Nc3ccc(F)cc3F)n(C)c(=O)c2S1 (stereo not drawn) | -10.5
SMILES | HIV RNase H inh-1 | others
CC(=O)c1sc(N2C(=O)c3oc4ccccc4c(=O)c3C2c2ccc(C)o2)nc1C (stereo not drawn) | 70.8* | HIV RNase H inh-2=?
O=c1cc(CN2CCN(C/C=C/c3ccccc3)CC2)c2cc(O)ccc2o1 | 0.2
Cc1ccc(-n2sc3ccccc3c2=O)cc1S(=O)(=O)N1CCCCC1 | 96.4* | HIV RNase H inh-2=48.0*
C=CCOc1nc(N(C)C)nc(N(C)C)n1 | -11.0
Cn1c(Cc2cccs2)nnc1SC/C=C/c1ccccc1 | -29.3
Cn1c(=O)c2c(SCc3cccc(C(F)(F)F)c3)nc(-c3ccco3)nc2n(C)c1=O | 37.5
CC(C)C(=O)N(Cc1cc2ccccc2[nH]c1=O)C(C)(C)C | -11.4
COc1ccc(-n2nc3c(c2NC(=O)c2cc4ccccc4oc2=O)CS(=O)(=O)C3)cc1 | 24.3
CCOC(=O)CSc1nc(N2CCOCC2)c2c(c1C#N)CC(C)(C)N(C)C2 | 7.0
CCC(C)NC(=O)COc1ccc(S(=O)(=O)N2CCOCC2)cc1 (stereo not drawn) | -19.6
CCCc1cc(C(=O)Nc2sc(C(C)=O)c(C)c2C(=O)OCC)no1 | 67.6* | HIV RNase H inh-2=?
Cc1cccc(NC(=O)c2sc3nc(-c4ccccc4)cn3c2C)n1 | 9.0
CC1CCc2c(sc(NC(=O)c3noc4c3CCCC4)c2C(N)=O)C1 (stereo not drawn) | -0.9
CCn1ncc(C2=NOC(C(=O)Nc3cccc(C(C)=O)c3)C2)c1C (stereo not drawn) | -10.1
O=C(NC1(C(F)(F)F)C(=O)Nc2c1c(=O)[nH]c(=O)n2-c1ccccc1)c1cccnc1 (stereo not drawn) | 9.2
CCn1c2ccccc2c2nnc(SCC(=O)Nc3ncccn3)nc21 | -4.7
CCOc1ccc(C2C(C#N)=C(N)SC(N)=C2C#N)c(OCC)c1 | 72.0* | HIV RNase H inh-2=19.1
c1cncc(-c2nc(-c3ccc4c(c3)OCO4)cs2)c1 | -42.2
Cc1ccc(S(=O)(=O)NC(C)(C)CSc2nnc(N)s2)cc1 | -6.6
CCOc1ccccc1C1C(C#N)=C(N)SC(N)=C1C#N | -5.0
O=C(CN1C(=O)C2CC=CCC2C1=O)Nc1ccc(S(=O)(=O)NC2=NCCCCC2)cc1 (stereo not drawn) | -7.5

Screens from PubChem BioAssay.
